Screens (PubChem)
Sampled rows, rich in hits. Any-hit rate of the full collection: about 6.9%.
MCF10A rereplic: induces DNA re-replication in MCF 10a normal breast cells; MCF 10A DNA re-replication, Hoechst nuclear intensity, 48 h; Potency, µM (doses to about 46.1 µM), hits mostly activators; 350,000 compounds, 2.9% hits; AID 624296; note: nearly all actives have a fitted effect of over 50% in size
SW480 rereplic: induces DNA re-replication in SW480 colon adenocarcinoma cells; Potency, µM (series often up to 46.1 µM), usual class: activators; SW480 DNA re-replication, Hoechst DNA content imaging, 48 h; 340,000 compounds, 1.8% hits; AID 624297; note: nearly all actives have a fitted effect of over 55% in size
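Readout is total intensity of Hoechst-stained nuclei, excited at 405 nm and collected at 500-530 nm. Compound treatment lasted 48 hr at 37 C in 5% CO2 before staining.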
Giardia kill: kills Giardia lamblia. 340,000 compounds, 0.15% hits. AID 540267. Giardia lamblia trophozoite viability. activity change, % at 7.66 µM, hits read low; in the data active = activity change below about -80%; inconclusive = between about -30% and that limit;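 note: parasites exposed to compound for two days anaerobically before the ATP read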
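Luminescent ATP signal served as the viability read-out, measured 15-30 min after adding ATP detection reagent to trophozoites that had been incubated with compounds for 48 hrs at 37 deg C anaerobically at 100 cells/well.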
S-ASM inh: blocks human secretory acid sphingomyelinase; P17405; placental ASM, HMU-PC fluorogenic substrate, 60 min; Potency, µM (doses to about 57.5 µM), most hits filed as inhibitors; 340,000 compounds, 0.006% hits
Target sequence (P17405 47-631 limits assumed): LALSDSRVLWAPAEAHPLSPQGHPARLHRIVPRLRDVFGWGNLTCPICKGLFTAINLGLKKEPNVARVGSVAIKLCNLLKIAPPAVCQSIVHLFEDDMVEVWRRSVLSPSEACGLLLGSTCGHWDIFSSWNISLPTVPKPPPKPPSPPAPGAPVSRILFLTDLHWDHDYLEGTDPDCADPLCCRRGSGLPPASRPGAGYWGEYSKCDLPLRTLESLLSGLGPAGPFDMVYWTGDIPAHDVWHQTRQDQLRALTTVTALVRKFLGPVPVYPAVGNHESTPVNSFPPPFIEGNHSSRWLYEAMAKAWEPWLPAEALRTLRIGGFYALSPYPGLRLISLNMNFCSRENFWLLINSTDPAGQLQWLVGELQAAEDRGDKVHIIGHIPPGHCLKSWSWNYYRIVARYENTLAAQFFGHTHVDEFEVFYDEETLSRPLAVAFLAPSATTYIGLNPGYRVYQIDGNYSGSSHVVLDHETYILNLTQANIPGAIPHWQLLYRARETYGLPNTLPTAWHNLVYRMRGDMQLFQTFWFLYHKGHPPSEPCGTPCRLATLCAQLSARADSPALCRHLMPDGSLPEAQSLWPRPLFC
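Human placenta-derived ASM preincubated with compound 10 min at room temperature, then reacted with 9 uM (final) fluorogenic HMU-PC substrate for 60 min at 37 C. Stop solution raises pH to 10; fluorescence read at Ex 386/Em 447 nm.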
KB-V1 cytotox: KB-V1 MDR subline cytotoxicity. Potency, µM (titrated, usually from 46.1 µM), usual class: cytotoxic. 400,000 compounds, 3.4% hits. KB-V1 MDR cells viability, CellTiter-Glo, 72 h; note: nearly all actives have a fitted effect of over 60% in size
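Cytotoxicity via CellTiter-Glo luminescence after 72 h compound exposure at 37 degrees C. Cells: drug-selected KB-V1 line, DMEM phenol-red free plus 10% FBS. Compounds tested at multiple concentrations; normalized data fitted to concentration-effect curves.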
KB-3-1 cytotox: KB-3-1 parental cell cytotoxicity; KB-3-1 viability, CellTiter-Glo ATP luminescence, 72 h; Potency, µM (top dose mostly 46.1 µM), most hits filed as cytotoxic; 400,000 compounds, 1.4% hits; note: nearly all actives have a fitted effect of over 60% in size
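Parental KB-3-1 adenocarcinoma cells in phenol-red-free DMEM with 10% FBS were pin-treated with compounds at several concentrations, incubated 72 h at 37 °C, and viability read by CellTiter-Glo luminescence; concentration-effect curves were fitted after normalization.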
Each line names hits and unclear results; the compound was inactive in the other large screens. Unless noted, calls come from the whole dose curve; as a rule, active = well fitted curve in the direction sought with a large enough effect; inconclusive = small, poorly fitted or top-dose-only effect, or another doubt; inactive = no such curve, though single readings can be large; an effect the other way counts as inactive or inconclusive.

Cc1ccccc1N=C/C=C1\N(C)c2ccccc2C1(C)C	MCF10A rereplic inconclusive, SW480 rereplic inconclusive, KB-V1 cytotox 23µM
OC(CN1CCCCCC1)CN(c1ccccc1)c1ccccc1 (configuration not stated)	KB-3-1 cytotox inconclusive
Cc1ccc(CNC(=O)C2CC(c3cccc([N+](=O)[O-])c3)=NO2)cc1 (configuration not stated)	MCF10A rereplic 2.06µM, SW480 rereplic inconclusive
Cc1cc(OCCCN2CCC(C(O)(c3ccccc3)c3ccccc3)CC2)ccc1Br	KB-V1 cytotox 20.6µM, KB-3-1 cytotox inconclusive (no result: MCF10A rereplic, SW480 rereplic, Giardia kill, S-ASM inh)
COc1ccc(-c2cc(-c3c(O)c(OC)c4occc4c3OC)[nH]n2)cc1	MCF10A rereplic inconclusive, SW480 rereplic inconclusive, KB-V1 cytotox 13µM, KB-3-1 cytotox inconclusive
Cc1ccc(C(c2nnnn2C(C)(C)C)N(Cc2ccco2)Cc2cccs2)cc1 (configuration not stated)	KB-V1 cytotox inconclusive, KB-3-1 cytotox 16.4µM
COc1ccc(/C=N/n2cnc3scc(-c4cccs4)c3c2=O)cc1OC	none
CC(=Nc1ccccc1)C1=C(O)C(Cc2ccc(O)cc2)NC1=O (configuration not stated)	MCF10A rereplic 0.461µM, SW480 rereplic 0.13µM, KB-V1 cytotox inconclusive, KB-3-1 cytotox 0.206µM
N/C(=N\OC(=O)COc1ccc(Cl)cc1)c1cccnc1	KB-V1 cytotox inconclusive
Cc1ccc(-n2c(=O)c3ccccc3n(CC(=O)Nc3cccc(C(F)(F)F)c3)c2=O)cc1	KB-V1 cytotox inconclusive (no result: MCF10A rereplic, SW480 rereplic, Giardia kill, S-ASM inh)
Cc1nc2sc(C(=O)c3ccccc3)c(N)c2c(C)c1C	KB-V1 cytotox inconclusive
COC(=O)C1=CN(C(C)c2ccccc2)C=C(C(=O)OC)C1c1cc(OC)c(OC)c(OC)c1 (configuration not stated)	MCF10A rereplic inconclusive, SW480 rereplic 20.6µM
O=C(/C=C/c1ccccc1)CC(O)(c1ccccc1)C(F)(F)F (configuration not stated)	SW480 rereplic inconclusive, KB-V1 cytotox 23µM
CC(C)(C)n1nnnc1C(c1ccc(F)cc1)N(Cc1ccc(F)cc1)Cc1ccco1 (configuration not stated)	MCF10A rereplic inconclusive, KB-V1 cytotox inconclusive, KB-3-1 cytotox inconclusive
Cc1cc(C(=O)N/N=C/c2cc(Br)cc(Br)c2OC(=O)c2cccc(F)c2)n[nH]1	MCF10A rereplic 14.6µM, SW480 rereplic 0.92µM, KB-V1 cytotox inconclusive, KB-3-1 cytotox inconclusive
Cc1cc(C)n(CCNC(=O)c2cc(COc3ccc4ncccc4c3)on2)n1	KB-3-1 cytotox inconclusive
CC(C)c1ccc(NC(=O)c2ccc(NC(=O)CCS(=O)(=O)c3cccs3)cc2)cc1	KB-3-1 cytotox inconclusive (no result: MCF10A rereplic, SW480 rereplic, Giardia kill, S-ASM inh)
CCc1nn(C(C)C(=O)N2CCN(c3cccc(C(F)(F)F)c3)CC2)c(=O)c2cc3occc3n12 (configuration not stated)	KB-V1 cytotox 8.2µM, KB-3-1 cytotox 13µM (no result: MCF10A rereplic, SW480 rereplic, Giardia kill, S-ASM inh)
CNc1snc(C)c1C(=O)OCC(=O)Nc1ccc(C)cc1F	MCF10A rereplic inconclusive, KB-V1 cytotox 12µM
COc1ccc(-n2c(=O)c3c4c(sc3n(Cc3ccc(F)cc3)c2=O)CN(C(C)=O)CC4)c(OC)c1	none (no result: MCF10A rereplic, SW480 rereplic, Giardia kill, S-ASM inh)
O=C(CCS(=O)(=O)c1ccc(Cl)cc1)Nc1nnc(-c2cccs2)o1	MCF10A rereplic inconclusive, SW480 rereplic 1.6µM
CCCCC(=O)Nc1c(O)c2ccccc2[nH]c1=O	none
O=c1[nH]c(SCc2cccc(Cl)c2)nc2ccccc12	MCF10A rereplic inconclusive
Cc1ccc(N2C(=O)CSC23C(=O)N(CC(=O)NCCc2ccccc2)c2ccccc23)cc1C (configuration not stated)	none (no result: MCF10A rereplic, SW480 rereplic, Giardia kill, S-ASM inh)
N#CC1=C(Nc2ccccc2)SC=C(c2ccccc2)N=C1N1CCOCC1	MCF10A rereplic inconclusive, SW480 rereplic inconclusive
COC(=O)C1=CN(Cc2ccc(OC)cc2)C=C(C(=O)OC)C1c1cc(OC)c(OC)c(OC)c1	MCF10A rereplic inconclusive
COc1cccc(C(N)c2nc(-c3csc4ccccc34)cs2)c1 (configuration not stated)	KB-V1 cytotox 8.2µM, KB-3-1 cytotox 7.31µM (no result: MCF10A rereplic, SW480 rereplic, Giardia kill, S-ASM inh)
Cc1ccccc1OC(C)C(=O)NCCNC(=O)C(C)Oc1ccccc1C (configuration not stated)	none (no result: MCF10A rereplic, SW480 rereplic, S-ASM inh)
O=C(c1ccc(COc2ccc(Cl)cc2)o1)N1N=C(C(F)F)CC1(O)C(F)F (configuration not stated)	MCF10A rereplic inconclusive, KB-3-1 cytotox inconclusive
COC(=O)c1c(N)n(-c2cc(Cl)cc(Cl)c2)c2nc3ccccc3nc12	none (no result: MCF10A rereplic, SW480 rereplic, Giardia kill, S-ASM inh)
COc1ccc(N2C(=O)CSC23C(=O)N(CC(=O)NCc2ccccc2)c2ccccc23)cc1 (configuration not stated)	none (no result: MCF10A rereplic, SW480 rereplic, Giardia kill, S-ASM inh)
CCOc1cc(/C=N/NC(=O)c2cccc([N+](=O)[O-])c2)ccc1OS(=O)(=O)c1ccccc1	KB-V1 cytotox 13µM, KB-3-1 cytotox inconclusive
